D2 antagonist = HTS Assay for Allosteric Antagonists of the Human D2 Dopamine Receptor: Primary Screen for Antagonists; D(2) dopamine receptor (Homo sapiens), P14416; HEK293 TREx D2 cells, calcium flux, dopamine EC80; inhibition, % at 10 µM; 340,000 tested, 2% active; AID 485344, 2010; in the data active = inhibition above about 30%; inactive = below that, where a call was filed
Target sequence (P14416 whole entry, looked up): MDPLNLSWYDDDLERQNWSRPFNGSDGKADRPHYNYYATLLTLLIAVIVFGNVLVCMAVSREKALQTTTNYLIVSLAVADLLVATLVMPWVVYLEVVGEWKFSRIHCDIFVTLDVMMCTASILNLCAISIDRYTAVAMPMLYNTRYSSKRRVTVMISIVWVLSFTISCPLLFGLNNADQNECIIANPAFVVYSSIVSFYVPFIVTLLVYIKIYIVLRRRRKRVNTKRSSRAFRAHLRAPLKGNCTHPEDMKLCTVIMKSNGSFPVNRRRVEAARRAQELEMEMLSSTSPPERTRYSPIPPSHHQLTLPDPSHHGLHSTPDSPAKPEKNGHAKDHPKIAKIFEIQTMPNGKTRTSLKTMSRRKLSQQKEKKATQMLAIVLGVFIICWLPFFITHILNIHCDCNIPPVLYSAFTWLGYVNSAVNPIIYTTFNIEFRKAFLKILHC
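In this primary screen, negative modulation is detected by tracking calcium flux after an EC80 dopamine challenge in inducible HEK293 T-REx D2 cells preexposed to test compound for 180 s.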
D2 ag-1 = Beta-Arrestin HTS for Positive Allosteric Modulators of the Human D2 Dopamine Receptor: Agonists; DiscoveRx PathHunter D2 beta-arrestin, luminescence, 90 min; 100% = 57 uM dopamine signal; D(2) dopamine receptor (Homo sapiens), P14416; AID 624465, 2012; activation, % (no concentration beside the values); 360,000 tested, 0.084% active; in the data active = activation above about 40%
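DiscoveRx PathHunter D2 beta-arrestin cells (2,100/well) attached overnight, then compound-stimulated 90 min at 37 C in HBSS/10 mM HEPES/0.1% Tween-20 buffer; beta-galactosidase complementation read by luminescence after 1 h at ambient temperature. Dopamine 57 uM final (EC100) as control.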
D2 PAM-1 = HTS Assay for Positive Allosteric Modulators of the Human D2 Dopamine Receptor: Primary Screen for Potentiators; D(2) dopamine receptor (Homo sapiens), P14416; HEK293 T-REx D2, calcium flux, EC20 dopamine potentiation; potentiation, % at 10 µM; 340,000 tested, 0.34% active; AID 485347, 2010;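 active = potentiation over 3 SD above the plate norm, cut at about 30% in these data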
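Using a no-wash calcium dye in inducible, force-coupled HEK293 Trex cells expressing D2, we tracked fluorescence each second for 180 s after compound, then for 180 s after EC20 dopamine to detect augmented signalling.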
D2 ag-2 = HTS Assay for Allosteric Agonists of the Human D2 Dopamine Receptor: Primary Screen for Agonists. D(2) dopamine receptor (Homo sapiens), P14416. 340,000 tested, 0.53% active. activation, % at 2 µM. HEK293 T-REx D2 cells, calcium flux agonist mode;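 active = activation over 3 SD above normal in the single-dose calcium agonist read, cut at about 30% in these data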
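Agonism is scored from calcium flux in a force-coupled, inducible HEK293 cell line expressing D2, read kinetically for 180 s after compound addition against dopamine controls.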
D2 PAM-2 = Beta-Arrestin HTS for Positive Allosteric Modulators of the Human D2 Dopamine Receptor: Potentiators; DiscoveRx D2 beta-arrestin cells, luminescence, 90 min; 100% = 57 uM dopamine signal; potentiation, % (no concentration beside the values); 360,000 tested, 0.23% active; in the data active = potentiation above about 50%
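D2 cells co-treated with compound plus 50 nM dopamine (EC20) for 90 min at 37 deg C to detect potentiation. Beta-arrestin recruitment was read as enzyme-fragment luminescence after 1 h at ambient temperature. Full response was set by 57 uM dopamine.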
Of the large screens only hits and unclear results are named; the others gave an inactive call. Sampled rows, rich in hits. Any-hit rate of the full collection: about 2.4%.

NC(=O)c1cccc2c3c([nH]c12)CCCC3	none
COCCNC(=O)c1cc2c(=O)n(C)c3ccccc3c2n1C	none
CCOP(=O)(OCC)c1nc(-c2ccc(Br)cc2)oc1N1CCCCC1	none (no result: D2 antagonist, D2 PAM-1, D2 ag-2)
Cn1c(=O)c2c(-c3ccccc3)n3c(c2n(C)c1=O)C(c1ccc([N+](=O)[O-])cc1)Nc1ccccc1-3 (stereo not drawn)	none (no result: D2 antagonist, D2 ag-1, D2 PAM-2)
Cc1cc(-c2ccc(C)c(S(=O)(=O)NCCc3ccccc3)c2)on1	none (no result: D2 antagonist, D2 ag-1, D2 PAM-2)
Cc1ccc(NC(=O)Nc2nnc(SCC(=O)N(C(C)C)C(C)C)s2)cc1	none (no result: D2 antagonist, D2 ag-1, D2 ag-2, D2 PAM-2)
CC1(NC(=O)C2CCCCC2)CCS(=O)(=O)C1 (stereo not drawn)	D2 antagonist 42.0
Cc1cc(C)c(S(=O)(=O)N2CCCC2=O)c(C)c1N(C)S(C)(=O)=O	D2 antagonist 37.8
Cn1c(=O)c2c(nc(NCc3ccccc3)n2Cc2ccccc2)n(C)c1=O	none (no result: D2 antagonist, D2 ag-1, D2 ag-2, D2 PAM-2)
N/C(Cn1cncn1)=N\OC(=O)c1ccc(Cl)cc1Cl	none
COc1ccc(C)cc1NC(=O)NC1CCN(Cc2ccccc2)CC1	D2 antagonist 75
CN1CCN(CC(O)COc2ccccc2)CC1 (stereo not drawn)	D2 antagonist 33
CC1CCC(C(C)C)C(OC(=O)COC(=O)c2cc(O)ccc2N)C1 (stereo not drawn)	D2 ag-1 inconclusive, D2 PAM-2 93
OCC1(CCOc2ccccc2)CCN(Cc2ccc3cccc(F)c3n2)CC1	none
CCC1(c2ccccc2)NC(=O)N(CC(=O)Nc2cc(S(=O)(=O)N3CCCCCC3)ccc2OC)C1=O (stereo not drawn)	D2 PAM-2 62.9 (no result: D2 antagonist, D2 PAM-1, D2 ag-2)
COc1ccc2c(c1)c1c(c(=O)n(-c3cc(Cl)ccc3C)c(=O)n1Cc1ccc(F)cc1)n2C	none (no result: D2 antagonist, D2 ag-1, D2 PAM-2)
Cc1ccc(C(=O)N/N=C\c2ccc(-c3ccc([N+](=O)[O-])cc3)o2)cn1	none
COc1ccc(C(=O)Nc2nc(-c3nnn(-c4ccc(C(C)C)cc4)c3C)ns2)cc1	none (no result: D2 antagonist, D2 ag-1, D2 ag-2, D2 PAM-2)
Cn1c(C(=O)NCCCN2CCc3ccccc3C2)cc2c(=O)n(C)c3ccccc3c21	D2 antagonist 81
COc1ccc(C2C3=C(CC(C)(C)CC3=O)Nc3c2c(=O)n(C)c(=O)n3C)cc1OC (stereo not drawn)	none
CCC(=O)N1CCc2cc(S(=O)(=O)CCC(=O)NCCC3=CCCCC3)ccc21	none (no result: D2 antagonist, D2 PAM-1, D2 ag-2)
Cc1ccc2[nH]c3c(=O)n(CC(=O)N4CCCC(C)C4)ncc3c2c1 (stereo not drawn)	none (no result: D2 antagonist, D2 ag-1, D2 ag-2, D2 PAM-2)
COc1ccc(Cl)cc1C(=O)NCCN(C)C	D2 antagonist 33
CC1CC(C)CN(CCCNC(=O)c2ccc3c(c2)NC(=O)CS3)C1 (stereo not drawn)	D2 antagonist 48
O=C(Nc1ccccc1)C1=C(c2ccccc2)S(=O)(=O)CCS1(=O)=O	D2 PAM-1 58
O=C(NNC1=Nc2ccccc2SC1)c1cccc([N+](=O)[O-])c1	D2 antagonist 71
O=C(NCCN1C(=O)S/C(=C\c2cccnc2)C1=O)c1ccc([N+](=O)[O-])s1	D2 antagonist 33.2
Cn1c2ccccc2c2ncn(CCCN3CCOCC3)c(=O)c21	D2 PAM-1 38
CCCCOc1ccc(C(=O)Oc2cc(C)[nH]c(=O)c2[N+](=O)[O-])cc1	D2 antagonist 77.1
CCCNC(=O)C(=O)Nc1ccc(N(C)C)cc1	none
CCc1ccc2[nH]c(=O)c(C(c3nnnn3Cc3ccccc3)N3CCOCC3)cc2c1 (stereo not drawn)	D2 antagonist 36.4
C=CCOc1ccccc1CN1CCC(CO)(CCOc2ccccc2)CC1	D2 antagonist 64
COc1ccc(-c2noc(CNC(=O)c3ccco3)n2)cc1	none (no result: D2 antagonist, D2 ag-1, D2 PAM-2)
COC(=O)c1ccsc1NC(=O)CS(=O)(=O)c1ccccc1	D2 antagonist 30.6
O=c1onc(-c2ccccc2Cl)n1-c1ccccc1Cl	D2 ag-1 40, D2 PAM-2 58 (no result: D2 antagonist, D2 PAM-1, D2 ag-2)
COc1ccc(C)cc1NC(=O)NCCC1=CCCCC1	D2 antagonist 85.8
O=C(CN1CCCC(O)C1)N1c2ccccc2Sc2ccc(C(F)(F)F)cc21 (stereo not drawn)	none
Nc1cc(N)cc(-c2nc3ccccc3[nH]2)c1	D2 PAM-2 53
OCC1(Cc2cccc(F)c2)CCN(Cc2ccc3cccc(F)c3n2)CC1	D2 antagonist 39.9
CCCc1cnc2c(c1SCC(=O)N1CCC(C)CC1)c(=O)n(C)c(=O)n2C	none (no result: D2 antagonist, D2 ag-1, D2 PAM-2)
Cn1cc(S(=O)(=O)N2CCCCCC2)cc1C(=O)N1CCN(c2cccc(C(F)(F)F)c2)CC1	none (no result: D2 antagonist, D2 ag-1, D2 ag-2, D2 PAM-2)
COc1ccccc1CNc1nc(-c2ccco2)nn1C(=O)c1ccccc1[N+](=O)[O-]	none (no result: D2 antagonist, D2 ag-1, D2 PAM-2)
Cc1cc2c(cc1S(=O)(=O)N(CCN(C)C)Cc1ccccc1)OCC(=O)N2	none (no result: D2 antagonist, D2 ag-1, D2 PAM-2)
CC1CCCC(C)N1CCCNC(=O)Cn1ncc2c([nH]c3ccccc32)c1=O (stereo not drawn)	none
COc1ccc(Cl)cc1CN1CCN(c2nc(C)cc(C)c2C#N)CC1	D2 antagonist 41.3
Cc1c(C(=O)N2CCCC2)oc2c1-c1nn(CC(=O)NCCCOC(C)C)cc1CC2	D2 antagonist 35, D2 ag-1 inconclusive
O=C(Cc1ccccc1)Nc1cc(-c2nc3cc(Cl)ccc3o2)ccc1Cl	none (no result: D2 antagonist, D2 ag-1, D2 PAM-2)
COc1ccc(-c2cc(=O)oc3cc(OC(C)C(=O)NC(Cc4c[nH]c5ccc(O)cc45)C(=O)O)ccc23)cc1 (stereo not drawn)	none
COc1ccccc1NC(=O)C(C)OC(=O)CCNS(=O)(=O)c1ccc(C)c(C)c1 (stereo not drawn)	D2 antagonist 40
CCn1cc(C(=O)O)c(=O)c2cc(F)c(N/N=C/c3ccccc3[N+](=O)[O-])cc21	D2 antagonist 30.0
CC(C)(C)C(=O)Nc1cc(-c2cccc(Br)c2)nn1-c1ccccc1	none (no result: D2 antagonist, D2 ag-1, D2 PAM-2)
Cc1ccc(C)c(NC(=O)c2ccc(CN3CC(=O)N4CCCCC4C3=O)cc2)c1 (stereo not drawn)	none (no result: D2 antagonist, D2 ag-1, D2 PAM-2)
CCN(CC)c1ccc2cc(-c3nnc(-c4ccncc4)o3)c(=O)oc2c1	D2 antagonist 66, D2 ag-2 88 (no result: D2 PAM-1)
COc1cc2c(cc1NC(=O)CN1CCN(S(=O)(=O)c3ccc(C)cc3)CC1)oc1ccccc12	D2 antagonist 42
CC(C)(C)c1ccc2c(c1)N(CC(=O)O)C(=O)CO2	none

Assay outcomes (PubChem BioAssay)
